Source: the supplement of paper PMC11732987, “Enantioselective OTUD7B fragment discovery through chemoproteomics screening and high-throughput optimisation” (Communications Chemistry, 2025)

Columns and labels:
Assay in all cases: log2 ratio of Biotin-Ahx-Ub-VS probe labelling (fragment/DMSO); higher = less target engagement (more negative = stronger competition), active = hit call of the paper (q ≤ 0.05, log2 ratio ≤ -1)
Details in all cases: compound concentration: 200 uM; treatment time: 3 h
[1] = molecular target: T1, USP42 (UniProt Q9H9J4)
T1 sequence (whole entry): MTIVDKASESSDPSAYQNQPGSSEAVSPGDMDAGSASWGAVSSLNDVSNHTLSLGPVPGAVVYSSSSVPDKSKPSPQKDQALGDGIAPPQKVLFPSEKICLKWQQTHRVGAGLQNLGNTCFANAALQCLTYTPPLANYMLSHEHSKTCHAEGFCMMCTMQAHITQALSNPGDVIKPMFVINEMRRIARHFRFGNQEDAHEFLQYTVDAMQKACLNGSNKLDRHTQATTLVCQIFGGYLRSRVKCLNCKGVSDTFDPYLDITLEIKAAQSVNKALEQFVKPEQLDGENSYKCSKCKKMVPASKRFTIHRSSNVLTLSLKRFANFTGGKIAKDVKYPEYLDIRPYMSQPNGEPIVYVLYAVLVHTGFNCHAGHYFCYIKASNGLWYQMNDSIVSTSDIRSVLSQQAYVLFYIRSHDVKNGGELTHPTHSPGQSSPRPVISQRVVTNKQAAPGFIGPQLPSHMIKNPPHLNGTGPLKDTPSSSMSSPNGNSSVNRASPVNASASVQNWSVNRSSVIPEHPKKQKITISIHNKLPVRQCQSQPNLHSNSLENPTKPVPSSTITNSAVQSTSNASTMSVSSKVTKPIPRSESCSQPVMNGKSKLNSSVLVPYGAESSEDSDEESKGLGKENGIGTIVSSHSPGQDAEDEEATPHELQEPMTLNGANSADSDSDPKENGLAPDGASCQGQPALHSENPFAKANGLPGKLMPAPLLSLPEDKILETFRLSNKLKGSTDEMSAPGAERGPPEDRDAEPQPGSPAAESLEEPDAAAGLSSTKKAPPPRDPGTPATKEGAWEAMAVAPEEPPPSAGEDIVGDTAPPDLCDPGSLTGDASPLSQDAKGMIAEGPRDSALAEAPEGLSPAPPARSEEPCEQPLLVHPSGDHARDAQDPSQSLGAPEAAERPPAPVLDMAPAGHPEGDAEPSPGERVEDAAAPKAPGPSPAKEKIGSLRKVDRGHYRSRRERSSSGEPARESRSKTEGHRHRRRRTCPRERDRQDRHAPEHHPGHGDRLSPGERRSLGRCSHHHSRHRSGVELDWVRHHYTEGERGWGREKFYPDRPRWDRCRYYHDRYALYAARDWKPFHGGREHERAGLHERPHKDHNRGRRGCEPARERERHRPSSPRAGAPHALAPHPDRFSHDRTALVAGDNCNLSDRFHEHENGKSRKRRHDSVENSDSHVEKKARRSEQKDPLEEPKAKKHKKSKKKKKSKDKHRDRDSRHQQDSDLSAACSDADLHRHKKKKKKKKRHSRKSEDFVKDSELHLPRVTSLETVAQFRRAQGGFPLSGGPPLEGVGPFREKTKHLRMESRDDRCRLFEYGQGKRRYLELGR
How it was run: (§1)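 Global-median-normalised Spectronaut label-free quantities were compared by unpaired t-test, and values are average log2 ratios of fragment over vehicle. Only proteins with ≥2 unique peptides were used. HEK293T lysate (495 µg per sample) was treated in triplicate with fragment at 200 µM or vehicle for 3 h and then with Biotin-Ahx-Ub-VS at 0.5 µM final for 1 h. Labelled DUBs were then NeutrAvidin-enriched, digested with LysC and trypsin, and run by diaPASEF LC-MS/MS.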

[2] = molecular target: USP46 (UniProt P62068)
USP46, sequence (P62068 whole entry): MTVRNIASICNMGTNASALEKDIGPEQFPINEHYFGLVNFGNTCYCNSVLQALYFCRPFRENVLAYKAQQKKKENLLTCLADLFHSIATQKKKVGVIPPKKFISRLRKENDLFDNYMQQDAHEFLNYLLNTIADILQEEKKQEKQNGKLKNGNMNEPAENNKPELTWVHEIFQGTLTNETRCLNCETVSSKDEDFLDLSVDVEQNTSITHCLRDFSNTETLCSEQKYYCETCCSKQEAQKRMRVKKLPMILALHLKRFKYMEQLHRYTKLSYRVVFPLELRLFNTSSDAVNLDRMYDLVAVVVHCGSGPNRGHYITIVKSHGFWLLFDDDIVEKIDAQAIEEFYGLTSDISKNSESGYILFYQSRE
How it was run: as §1

[3] = molecular target: T2, USP47 (UniProt Q96K76)
T2 sequence (whole entry): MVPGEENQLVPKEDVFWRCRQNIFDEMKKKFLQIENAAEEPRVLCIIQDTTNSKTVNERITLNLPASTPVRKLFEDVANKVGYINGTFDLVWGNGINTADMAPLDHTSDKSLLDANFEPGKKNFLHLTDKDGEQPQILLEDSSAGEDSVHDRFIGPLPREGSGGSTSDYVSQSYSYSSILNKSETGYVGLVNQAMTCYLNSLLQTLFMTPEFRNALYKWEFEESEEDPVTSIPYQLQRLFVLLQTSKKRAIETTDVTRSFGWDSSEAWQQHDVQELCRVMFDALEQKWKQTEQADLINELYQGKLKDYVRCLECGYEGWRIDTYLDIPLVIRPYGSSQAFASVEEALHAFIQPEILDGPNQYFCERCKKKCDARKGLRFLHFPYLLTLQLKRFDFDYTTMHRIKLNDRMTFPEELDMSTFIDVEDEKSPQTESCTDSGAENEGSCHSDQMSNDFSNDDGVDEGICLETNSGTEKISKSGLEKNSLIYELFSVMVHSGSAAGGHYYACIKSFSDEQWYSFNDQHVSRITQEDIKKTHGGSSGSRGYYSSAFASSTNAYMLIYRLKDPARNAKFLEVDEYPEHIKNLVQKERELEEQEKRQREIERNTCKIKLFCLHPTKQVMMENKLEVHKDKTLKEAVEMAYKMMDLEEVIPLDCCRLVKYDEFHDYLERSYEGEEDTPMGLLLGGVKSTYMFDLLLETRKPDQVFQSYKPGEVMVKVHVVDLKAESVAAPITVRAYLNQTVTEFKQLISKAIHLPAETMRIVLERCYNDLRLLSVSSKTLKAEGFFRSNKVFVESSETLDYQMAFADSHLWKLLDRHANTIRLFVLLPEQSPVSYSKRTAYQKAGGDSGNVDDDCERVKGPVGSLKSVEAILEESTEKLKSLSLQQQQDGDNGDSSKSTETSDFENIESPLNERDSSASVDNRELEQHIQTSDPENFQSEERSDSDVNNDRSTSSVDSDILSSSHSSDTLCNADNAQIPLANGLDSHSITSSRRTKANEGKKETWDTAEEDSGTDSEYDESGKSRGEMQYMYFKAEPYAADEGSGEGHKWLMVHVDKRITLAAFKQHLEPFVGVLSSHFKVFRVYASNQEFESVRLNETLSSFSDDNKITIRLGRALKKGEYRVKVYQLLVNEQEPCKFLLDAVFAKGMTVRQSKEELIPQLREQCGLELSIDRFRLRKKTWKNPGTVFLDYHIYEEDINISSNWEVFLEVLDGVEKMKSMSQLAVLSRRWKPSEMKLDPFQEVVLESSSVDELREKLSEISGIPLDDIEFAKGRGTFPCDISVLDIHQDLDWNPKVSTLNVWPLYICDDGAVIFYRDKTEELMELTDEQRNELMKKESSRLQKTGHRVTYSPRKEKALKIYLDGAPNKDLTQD
How it was run: as §1

[4] = molecular target: T3, USP48 (UniProt Q86UV5)
T3 sequence (whole entry): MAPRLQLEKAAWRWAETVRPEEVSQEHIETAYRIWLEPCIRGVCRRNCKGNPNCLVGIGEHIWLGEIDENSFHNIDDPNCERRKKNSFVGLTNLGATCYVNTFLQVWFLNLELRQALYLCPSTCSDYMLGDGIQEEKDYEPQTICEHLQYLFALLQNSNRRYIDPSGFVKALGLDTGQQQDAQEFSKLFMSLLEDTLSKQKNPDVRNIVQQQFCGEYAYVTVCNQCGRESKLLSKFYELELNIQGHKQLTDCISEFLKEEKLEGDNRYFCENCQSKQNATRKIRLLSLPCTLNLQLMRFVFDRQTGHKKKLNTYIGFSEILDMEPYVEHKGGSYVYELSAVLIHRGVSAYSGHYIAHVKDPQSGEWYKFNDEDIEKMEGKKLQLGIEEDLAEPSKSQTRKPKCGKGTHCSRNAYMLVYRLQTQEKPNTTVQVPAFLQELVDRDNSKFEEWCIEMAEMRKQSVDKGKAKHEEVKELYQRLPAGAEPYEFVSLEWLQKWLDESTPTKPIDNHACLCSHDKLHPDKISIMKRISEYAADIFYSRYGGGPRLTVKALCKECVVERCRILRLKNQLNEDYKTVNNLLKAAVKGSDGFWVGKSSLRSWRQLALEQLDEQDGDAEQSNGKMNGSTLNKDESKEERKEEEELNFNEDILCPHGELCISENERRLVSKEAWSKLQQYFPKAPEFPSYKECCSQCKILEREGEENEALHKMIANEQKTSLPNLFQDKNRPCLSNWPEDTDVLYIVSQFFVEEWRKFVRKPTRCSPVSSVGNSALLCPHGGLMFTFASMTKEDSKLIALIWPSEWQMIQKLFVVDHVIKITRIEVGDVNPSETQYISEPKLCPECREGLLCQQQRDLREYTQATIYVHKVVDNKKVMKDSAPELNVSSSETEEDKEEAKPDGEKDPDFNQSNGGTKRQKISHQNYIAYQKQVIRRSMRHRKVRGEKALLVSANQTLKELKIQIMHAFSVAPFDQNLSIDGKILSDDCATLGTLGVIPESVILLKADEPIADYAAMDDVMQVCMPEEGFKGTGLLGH
How it was run: as §1

[5] = molecular target: T4, USP5 (UniProt P45974)
T4 sequence (whole entry): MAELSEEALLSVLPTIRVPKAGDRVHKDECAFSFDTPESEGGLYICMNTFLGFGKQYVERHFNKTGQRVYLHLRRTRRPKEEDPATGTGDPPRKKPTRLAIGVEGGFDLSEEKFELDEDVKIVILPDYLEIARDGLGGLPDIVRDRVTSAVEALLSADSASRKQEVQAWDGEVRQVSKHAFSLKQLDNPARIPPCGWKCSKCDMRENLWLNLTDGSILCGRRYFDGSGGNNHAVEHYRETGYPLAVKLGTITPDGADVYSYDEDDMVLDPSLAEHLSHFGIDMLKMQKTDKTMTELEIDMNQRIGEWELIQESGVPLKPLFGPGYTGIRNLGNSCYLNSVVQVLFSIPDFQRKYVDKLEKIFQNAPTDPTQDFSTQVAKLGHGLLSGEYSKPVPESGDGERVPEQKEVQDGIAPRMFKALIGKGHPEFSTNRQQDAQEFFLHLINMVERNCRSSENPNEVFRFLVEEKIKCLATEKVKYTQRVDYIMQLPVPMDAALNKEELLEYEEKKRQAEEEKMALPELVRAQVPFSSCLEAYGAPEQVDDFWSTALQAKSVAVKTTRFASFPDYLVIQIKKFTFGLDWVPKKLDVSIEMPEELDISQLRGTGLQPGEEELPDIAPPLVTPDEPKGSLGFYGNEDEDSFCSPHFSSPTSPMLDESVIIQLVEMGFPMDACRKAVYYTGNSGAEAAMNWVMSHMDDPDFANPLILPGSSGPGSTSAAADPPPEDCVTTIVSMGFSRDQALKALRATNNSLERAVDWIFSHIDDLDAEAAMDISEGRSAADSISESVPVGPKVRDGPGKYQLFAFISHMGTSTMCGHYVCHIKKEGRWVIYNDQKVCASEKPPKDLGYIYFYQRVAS
How it was run: as §1

[6] = molecular target: USP54 (UniProt Q70EL1)
USP54, sequence (Q70EL1 whole entry): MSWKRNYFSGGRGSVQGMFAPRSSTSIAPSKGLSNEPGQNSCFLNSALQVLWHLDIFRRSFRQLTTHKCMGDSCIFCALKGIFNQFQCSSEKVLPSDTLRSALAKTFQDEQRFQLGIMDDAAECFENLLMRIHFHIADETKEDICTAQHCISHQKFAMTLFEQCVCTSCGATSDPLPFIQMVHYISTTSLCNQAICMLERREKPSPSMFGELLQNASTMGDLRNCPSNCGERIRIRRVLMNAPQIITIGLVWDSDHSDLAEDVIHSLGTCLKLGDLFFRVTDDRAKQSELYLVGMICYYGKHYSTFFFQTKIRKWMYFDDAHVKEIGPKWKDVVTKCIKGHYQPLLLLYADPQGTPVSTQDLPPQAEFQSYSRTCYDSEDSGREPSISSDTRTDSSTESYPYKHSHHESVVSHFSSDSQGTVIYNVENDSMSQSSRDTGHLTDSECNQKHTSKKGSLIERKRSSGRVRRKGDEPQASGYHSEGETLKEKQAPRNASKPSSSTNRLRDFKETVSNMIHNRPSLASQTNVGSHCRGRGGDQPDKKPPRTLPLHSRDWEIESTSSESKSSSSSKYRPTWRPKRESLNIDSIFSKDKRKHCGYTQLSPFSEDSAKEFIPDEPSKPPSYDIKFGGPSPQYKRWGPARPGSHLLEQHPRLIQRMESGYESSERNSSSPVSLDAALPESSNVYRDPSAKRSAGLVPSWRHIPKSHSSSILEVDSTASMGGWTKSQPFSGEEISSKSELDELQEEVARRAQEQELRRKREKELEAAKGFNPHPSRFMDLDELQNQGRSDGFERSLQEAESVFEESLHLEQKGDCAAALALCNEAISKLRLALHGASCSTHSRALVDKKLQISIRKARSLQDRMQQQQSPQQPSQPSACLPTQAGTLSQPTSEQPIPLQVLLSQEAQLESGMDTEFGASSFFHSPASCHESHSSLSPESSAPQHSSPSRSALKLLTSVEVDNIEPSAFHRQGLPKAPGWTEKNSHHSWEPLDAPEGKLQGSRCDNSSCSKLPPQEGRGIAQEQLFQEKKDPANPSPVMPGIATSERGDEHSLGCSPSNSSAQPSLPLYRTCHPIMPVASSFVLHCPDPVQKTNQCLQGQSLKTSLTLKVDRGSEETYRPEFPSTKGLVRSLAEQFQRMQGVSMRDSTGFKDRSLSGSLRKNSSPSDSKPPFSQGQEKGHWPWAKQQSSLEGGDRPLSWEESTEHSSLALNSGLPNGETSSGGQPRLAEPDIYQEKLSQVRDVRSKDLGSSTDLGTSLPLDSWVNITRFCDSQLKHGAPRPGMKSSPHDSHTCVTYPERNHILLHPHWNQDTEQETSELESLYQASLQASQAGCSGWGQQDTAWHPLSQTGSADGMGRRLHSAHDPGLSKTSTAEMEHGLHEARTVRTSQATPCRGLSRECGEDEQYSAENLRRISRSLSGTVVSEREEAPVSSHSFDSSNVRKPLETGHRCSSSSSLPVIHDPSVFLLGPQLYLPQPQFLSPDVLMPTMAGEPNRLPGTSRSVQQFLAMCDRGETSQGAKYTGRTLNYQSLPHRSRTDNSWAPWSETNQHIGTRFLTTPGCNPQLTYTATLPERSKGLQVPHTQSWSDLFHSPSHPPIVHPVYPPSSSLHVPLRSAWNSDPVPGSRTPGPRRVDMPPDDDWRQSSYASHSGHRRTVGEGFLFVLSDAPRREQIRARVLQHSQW
How it was run: as §1

[7] = molecular target: USP7 (UniProt Q93009)
USP7, sequence (Q93009 whole entry, looked up): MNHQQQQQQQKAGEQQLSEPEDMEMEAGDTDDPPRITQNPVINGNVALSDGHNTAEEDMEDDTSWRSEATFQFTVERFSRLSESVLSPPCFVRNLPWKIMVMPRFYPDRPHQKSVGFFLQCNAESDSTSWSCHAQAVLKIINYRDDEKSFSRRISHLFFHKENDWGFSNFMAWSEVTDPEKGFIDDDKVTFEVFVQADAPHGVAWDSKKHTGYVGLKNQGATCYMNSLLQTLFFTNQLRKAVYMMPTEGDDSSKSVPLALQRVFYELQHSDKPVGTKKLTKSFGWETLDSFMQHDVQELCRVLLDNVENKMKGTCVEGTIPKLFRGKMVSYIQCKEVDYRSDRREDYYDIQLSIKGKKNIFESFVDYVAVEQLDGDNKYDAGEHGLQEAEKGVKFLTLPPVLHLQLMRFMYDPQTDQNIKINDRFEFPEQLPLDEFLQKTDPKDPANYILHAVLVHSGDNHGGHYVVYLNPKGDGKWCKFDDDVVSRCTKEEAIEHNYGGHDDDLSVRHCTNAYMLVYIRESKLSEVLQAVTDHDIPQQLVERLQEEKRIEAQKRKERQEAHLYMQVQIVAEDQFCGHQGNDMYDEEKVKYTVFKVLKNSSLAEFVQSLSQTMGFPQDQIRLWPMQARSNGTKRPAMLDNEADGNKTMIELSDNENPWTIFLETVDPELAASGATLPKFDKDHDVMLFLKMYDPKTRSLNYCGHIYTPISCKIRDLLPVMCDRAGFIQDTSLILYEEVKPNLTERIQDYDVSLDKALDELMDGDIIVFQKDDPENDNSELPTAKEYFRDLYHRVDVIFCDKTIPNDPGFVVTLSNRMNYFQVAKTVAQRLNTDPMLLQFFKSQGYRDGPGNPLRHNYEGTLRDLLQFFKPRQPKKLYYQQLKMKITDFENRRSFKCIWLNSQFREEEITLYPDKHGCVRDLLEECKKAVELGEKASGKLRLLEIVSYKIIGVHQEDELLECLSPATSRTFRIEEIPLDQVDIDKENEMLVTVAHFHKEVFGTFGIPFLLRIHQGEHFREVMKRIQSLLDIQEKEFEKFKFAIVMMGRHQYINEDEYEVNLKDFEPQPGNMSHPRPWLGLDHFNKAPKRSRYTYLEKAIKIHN
How it was run: as §1

[8] = molecular target: T5, USP8 (UniProt P40818)
T5 sequence (whole entry): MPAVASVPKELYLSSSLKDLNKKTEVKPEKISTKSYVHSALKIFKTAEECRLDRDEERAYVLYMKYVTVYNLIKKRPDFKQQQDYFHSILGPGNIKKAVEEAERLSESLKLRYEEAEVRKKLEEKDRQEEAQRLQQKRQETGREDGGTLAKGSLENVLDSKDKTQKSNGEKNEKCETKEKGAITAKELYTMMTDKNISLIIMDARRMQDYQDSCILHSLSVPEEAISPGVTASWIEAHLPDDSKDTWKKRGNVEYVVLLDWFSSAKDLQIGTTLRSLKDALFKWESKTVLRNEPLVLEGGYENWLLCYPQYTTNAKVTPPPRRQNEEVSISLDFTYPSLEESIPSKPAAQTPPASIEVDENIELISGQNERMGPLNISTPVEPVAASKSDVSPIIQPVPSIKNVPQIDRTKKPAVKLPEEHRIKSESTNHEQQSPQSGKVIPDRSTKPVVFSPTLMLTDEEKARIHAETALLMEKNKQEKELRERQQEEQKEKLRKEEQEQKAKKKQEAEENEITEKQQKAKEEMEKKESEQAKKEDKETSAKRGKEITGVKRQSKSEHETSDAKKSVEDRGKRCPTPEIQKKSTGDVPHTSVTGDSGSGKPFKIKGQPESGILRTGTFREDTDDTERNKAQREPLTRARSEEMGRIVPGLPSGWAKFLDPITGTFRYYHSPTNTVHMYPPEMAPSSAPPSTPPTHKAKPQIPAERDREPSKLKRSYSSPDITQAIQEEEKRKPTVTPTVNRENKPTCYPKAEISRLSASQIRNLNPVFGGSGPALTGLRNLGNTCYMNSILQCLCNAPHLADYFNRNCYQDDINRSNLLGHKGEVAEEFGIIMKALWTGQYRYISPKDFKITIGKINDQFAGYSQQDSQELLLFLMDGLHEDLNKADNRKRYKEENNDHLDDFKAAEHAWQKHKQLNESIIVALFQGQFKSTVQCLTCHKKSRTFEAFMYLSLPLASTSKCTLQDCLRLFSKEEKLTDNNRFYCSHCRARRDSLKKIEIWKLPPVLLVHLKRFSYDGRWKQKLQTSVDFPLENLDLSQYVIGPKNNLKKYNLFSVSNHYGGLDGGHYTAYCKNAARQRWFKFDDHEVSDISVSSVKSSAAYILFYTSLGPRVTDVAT
How it was run: as §1

[9] = molecular target: USP9X (UniProt Q93008)
How it was run: as §1

[10] = molecular target: UniProt O00487
UniProt O00487, sequence (O00487 whole entry): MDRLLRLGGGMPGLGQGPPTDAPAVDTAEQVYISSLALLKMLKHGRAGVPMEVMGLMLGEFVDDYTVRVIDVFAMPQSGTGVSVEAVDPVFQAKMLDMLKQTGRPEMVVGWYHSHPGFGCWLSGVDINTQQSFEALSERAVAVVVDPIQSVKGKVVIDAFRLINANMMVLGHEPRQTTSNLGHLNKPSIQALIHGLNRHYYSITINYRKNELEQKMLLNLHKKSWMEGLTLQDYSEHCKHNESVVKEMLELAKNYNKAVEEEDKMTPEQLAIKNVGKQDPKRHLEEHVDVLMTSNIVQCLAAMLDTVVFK
How it was run: as §1

Measured: log2 ratio of Biotin-Ahx-Ub-VS probe labelling

CN(CCC(O)c1ccc(Br)cc1)C(=O)CCl (stereo not given)
inactive: [1] 0.556 | [2] -0.218 | [3] -0.526 | [4] -0.691 | [5] -0.00644 | [6] 0.00894 | [7] -0.612 | [8] -0.072 | [9] -0.275 | [10] -0.00696

Cl.O=C(CCl)NCCc1ncc(F)cc1F
inactive: [1] -0.132 | [2] -0.0594 | [3] 0.122 | [4] -0.466 | [5] -0.0776 | [6] -0.439 | [7] -0.34 | [8] -0.607 | [9] -0.419 | [10] -0.24
